Measurements published in the supplement of paper PMC4840960.

Tested on: E18 rat cortical neuron-glia co-culture
Assay: fiber score / MBP score (myelination specific beyond OL differentiation) (ratio); higher = more myelination-specific MBP alignment
Settings: 1 µM; treatment time: 8 days (DIV5-DIV13)
How it was run: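 Primary E18 rat cortical co-cultures (papain-dissociated, 20,000 cells/well on poly-d-lysine/laminin 96-well plates) received library compounds at 1 or 5 µM in myelination medium from DIV5 to DIV13. Cells were fixed in 4 % paraformaldehyde and immunostained for MBP and Olig2 with DAPI, and four 10X fields per well in duplicate wells were analysed. The read-out is fiber score (continuous MBP fiber length per Olig2+ nucleus) divided by MBP score (thresholded MBP area × intensity per Olig2+ nucleus).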

SMILES	fiber score / MBP score
CCn1cc(C(=O)O)c(=O)c2ccc(C)nc21 [Nalidixic Acid]	0.966
C[C@H]1c2cccc(O)c2C(=O)C2=C(O)[C@]3(O)C(=O)C(C(N)=O)=C(O)[C@@H](N(C)C)[C@@H]3[C@@H](O)[C@@H]21 [Doxycycline]	0.798
CCOC(=O)N1CCC(=C2c3ccc(Cl)cc3CCc3cccnc32)CC1 [Loratadine]	0.832
CCC1=C[C@@H]2CN(C1)Cc1c([nH]c3ccccc13)[C@@](C(=O)OC)(c1cc3c(cc1OC)N(C)[C@H]1[C@@](O)(C(=O)OC)[C@H](OC(C)=O)[C@]4(CC)C=CCN5CC[C@]31[C@@H]54)C2 [Vinorelbine]	0.944
O=C(O[C@@H]1Cc2c(O)cc(O)cc2O[C@@H]1c1cc(O)c(O)c(O)c1)c1cc(O)c(O)c(O)c1 [Epigallocatechin gallate]	0.732
Cc1onc(-c2ccccc2)c1C(=O)N[C@@H]1C(=O)N2[C@@H]1SC(C)(C)[C@@H]2C(=O)O [Oxacillin]	0.974
CN1CCC[C@H]1c1cccnc1 [Nicotine]	0.761
C=C1/C(=C\C=C2/CCC[C@]3(C)[C@@H]([C@H](C)CCCC(C)(C)O)CC[C@@H]23)C[C@@H](O)C[C@@H]1O [Calcitriol]	0.737
O=C(c1ccc(OCCN2CCCCC2)cc1)c1c(-c2ccc(O)cc2)sc2cc(O)ccc12 [Raloxifene]	0.211
C[C@@H]1O[C@@H](OC[C@H]2O[C@@H](Oc3c(-c4ccc(O)c(O)c4)oc4cc(O)cc(O)c4c3=O)[C@H](O)[C@@H](O)[C@@H]2O)[C@H](O)[C@H](O)[C@H]1O [Rutin]	0.757
OCc1cccnc1 [Nicotinyl Alcohol]	0.641
CC(C)(C)NCC(O)COc1cccc2c1CC(O)C(O)C2 (stereo not given) [Nadolol]	0.767
Cc1c(OCC(F)(F)F)ccnc1C[S+]([O-])c1nc2ccccc2[nH]1 (stereo not given) [Lansoprazole]	0.767
CCCSc1ccc2[nH]c(NC(=O)OC)nc2c1 [Albendazole]	0.797
Cc1nc2n(c(=O)c1CCN1CCC(c3noc4cc(F)ccc34)CC1)CCCC2 [Risperidone]	0.936
C#C[C@]1(OC(C)=O)CC[C@H]2[C@@H]3CCC4=CC(=O)CC[C@@H]4[C@H]3CC[C@@]21C [Norethisterone acetate]	0.907
CC(C)Oc1ccc2c(=O)c(-c3ccccc3)coc2c1 [Ipriflavone]	0.908
Cc1[nH]cnc1CN1CCc2c(c3ccccc3n2C)C1=O [Alosetron]	0.768

SMILES	fiber score / MBP score
NC[C@H](O)c1ccc(O)c(O)c1 [Norepinephrine]	0.663
CCOC(=O)OC(C)OC1=C(C(=O)Nc2ccccn2)N(C)S(=O)(=O)c2ccccc21 (stereo not given) [Ampiroxicam]	0.796
CCCCC(=O)N(Cc1ccc(-c2ccccc2-c2nnn[nH]2)cc1)[C@H](C(=O)O)C(C)C [Valsartan]	0.885
CC1=C(C(=O)O)N2C(=O)[C@@H](NC(=O)[C@H](N)c3ccccc3)[C@H]2SC1 [Cephalexin]	0.963
O=c1[nH]cnc2c1ncn2[C@H]1CC[C@@H](CO)O1 [2',3'-Dideoxyinosine]	1.07
CC(C)NCC(O)c1ccc(NS(C)(=O)=O)cc1 (stereo not given) [Sotalol]	0.726
Nc1nc(N)c2nc(-c3ccccc3)c(N)nc2n1 [Triamterene]	1.39
OCc1cc(C(O)CNCCCCCCOCCCCc2ccccc2)ccc1O (stereo not given) [Salmeterol]	0.225
COc1cc(C[C@@H](CO)[C@H](CO)Cc2ccc(O)c(OC)c2)ccc1O [Secoisolariciresinol]	0.879
C#C[C@]1(O)CC[C@H]2[C@@H]3CCC4=CC(=O)CC[C@@H]4[C@H]3CC[C@@]21C [Norethindrone]	0.894
C[C@](N)(Cc1ccc(O)c(O)c1)C(=O)O [Methyldopa]	1.28
O=C1CC[C@@H](C(=O)N2CSC[C@H]2C(=O)O)N1 [Pidotimod]	0.869
COCCCC/C(=N\OCCN)c1ccc(C(F)(F)F)cc1 [Fluvoxamine]	1.03
CN1CCC(=C2c3ccccc3C=Cc3ccccc32)CC1 [Cyproheptadine]	0.58
CNNCc1ccc(C(=O)NC(C)C)cc1 [Procarbazine]	0.937
CN(C)CCC=C1c2ccccc2CCc2ccccc21 [Amitriptyline]	0.785
C[C@]12C[C@H](O)[C@H]3[C@@H](CCC4=CC(=O)CC[C@@]43C)[C@@H]1CC[C@@H]2C(=O)CO [Corticosterone]	0.706
